Several values for one entry are separate records, joined by “and”; a condition that tells them apart may be missing. Equal values may be shown once. Results filed as inconclusive are left out. Activity calls are given as the source filed them. The call rests on the fitted dose curve; in most records, active means well fitted inhibition curve with a large enough effect; inconclusive means small, poorly fitted or top-dose-only effect; inactive means flat fitted curve, though single readings scatter. Non-standard residues stand in square brackets, D forms with d. Residues, ends and D or L forms follow the SMILES beside them. *: point of attachment. Sta = CC(C)C[C@H](N)[C@@H](O)CC(=O)O; Isovaleryl = CC(C)CC(=O)*
Columns and labels:
JCK = experiment: qHTS profiling for inhibitors of Plasmodium falciparum proliferation (AID 504749); further: potency means the concentration at half of the fitted maximal effect; details: P. falciparum in erythrocytes, SYBR Green DNA, 72 h; series mostly up to 28.7 µM
In short: (§1)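 In a 72 h erythrocytic culture (37 C, humidified, 5% CO2) at 2.5% hematocrit and 0.3% starting parasitemia, compounds were tested; SYBR Green I in detergent lysis buffer stained parasite DNA overnight.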

P93_24 = experiment: as above; details: P. falciparum in erythrocytes, SYBR Green DNA, 72 h; series mostly up to 28.7 µM
In short: as §1

PC26 = experiment: as above; details: P. falciparum in erythrocytes, SYBR Green DNA, 72 h; series mostly up to 28.7 µM
In short: as §1

PC49 = experiment: as above; details: P. falciparum in erythrocytes, SYBR Green DNA, 72 h; series mostly up to 28.7 µM
In short: as §1

W2 = experiment: as above; details: P. falciparum in erythrocytes, SYBR Green DNA, 72 h; series mostly up to 28.7 µM
In short: as §1

HEK293 = experiment: Cytotoxic Profiling of Annotated Libraries Using Quantitative High-Throughput Screening (AID 1296008); details: Five cell lines viability, CellTiter-Glo ATP luminescence, 48-72 h; max response: stronger effect = lower value; further: potency means the concentration at half of the fitted maximal effect; on max response: on the % scale 0 is the no-effect control and ±100 the full control effect
In short: (§2)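 Cytotoxicity was measured as CellTiter-Glo ATP luminescence, read after 10 min at room temperature. Compound treatment of the cells lasted 48 or 72 hr at 37 degrees Celsius in a qHTS format.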

HaCat [1] = experiment: as above; details: Five cell lines viability, CellTiter-Glo ATP luminescence, 48-72 h; max response: stronger effect = lower value
In short: as §2

KB-3-1 = experiment: as above; details: Five cell lines viability, CellTiter-Glo ATP luminescence, 48-72 h; max response: stronger effect = lower value
In short: as §2

NIH3T3 = experiment: as above; details: Five cell lines viability, CellTiter-Glo ATP luminescence, 48-72 h; max response: stronger effect = lower value
In short: as §2

HACAT [2] = experiment: qHTS assay to identify novel small-molecules to repurpose for Merkel cell carcinoma treatment (AID 1296009); details: MCC and control cell lines, CellTiter-Glo viability, 72 h
In short: (§3)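 Cell viability measured by CellTiter-Glo following 72 hr compound treatment at 37 degree celsius, with NPC and MIPE libraries tested in 8- and 11-point concentration series.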

TAB109 = experiment: qHTS profiling for inhibitors of Plasmodium falciparum proliferation (AID 504749); further: potency means the concentration at half of the fitted maximal effect; details: P. falciparum in erythrocytes, SYBR Green DNA, 72 h; series mostly up to 28.7 µM
In short: as §1

TAB113 = experiment: as above; details: P. falciparum in erythrocytes, SYBR Green DNA, 72 h; series mostly up to 28.7 µM
In short: as §1

TAB165 = experiment: as above; details: P. falciparum in erythrocytes, SYBR Green DNA, 72 h; series mostly up to 28.7 µM
In short: as §1

CRL-7250 = normal cell line; experiment: Cytotoxic Profiling of Annotated Libraries Using Quantitative High-Throughput Screening (AID 1296008); details: Five cell lines viability, CellTiter-Glo ATP luminescence, 48-72 h; max response: stronger effect = lower value; further: potency means the concentration at half of the fitted maximal effect; on max response: on the % scale 0 is the no-effect control and ±100 the full control effect
In short: as §2

N140 = experiment: qHTS profiling for inhibitors of Plasmodium falciparum proliferation (AID 504749); further: potency means the concentration at half of the fitted maximal effect; details: P. falciparum in erythrocytes, SYBR Green DNA, 72 h; series mostly up to 28.7 µM
In short: as §1

P94_40 = experiment: as above; details: P. falciparum in erythrocytes, SYBR Green DNA, 72 h; series mostly up to 28.7 µM
In short: as §1

PAD = experiment: as above; details: P. falciparum in erythrocytes, SYBR Green DNA, 72 h; series mostly up to 28.7 µM
In short: as §1

PC15 = experiment: as above; details: P. falciparum in erythrocytes, SYBR Green DNA, 72 h; series mostly up to 28.7 µM
In short: as §1

SC27B = experiment: as above; details: P. falciparum in erythrocytes, SYBR Green DNA, 72 h; series mostly up to 28.7 µM
In short: as §1

HEK293T = experiment: qHTS assay to identify novel small-molecules to repurpose for Merkel cell carcinoma treatment (AID 1296009); details: MCC and control cell lines, CellTiter-Glo viability, 72 h; at 44.8 µM (top of the series) unless noted
In short: as §3

[3] = at 44.8 µM (top of the series) unless noted
Further: nearly all actives have a fitted effect of over 60% in size.

O=C1CCc2ccc(OCCCCN3CCN(c4cccc(Cl)c4Cl)CC3)cc2N1
inactive: Potency (JCK) | Potency (PC26) | Potency (PC49) | outcome (HaCat [1]) | max response (KB-3-1) -20.7% | max response (NIH3T3) -18.1% | outcome (HACAT [2]; [3])
active: Potency (P93_24) 10 µM | Potency (W2) 9.53 µM | Potency (HEK293) 16.8 µM

CCCCCCCCOc1ccccc1C(=O)Nc1ccc(C(=O)OCC[N+](C)(CC)CC)cc1
active: Potency (P93_24) 12.6 µM | Potency (TAB109) 7.94 µM | Potency (TAB113) 10 µM | Potency (TAB165) 6.31 µM | Potency (W2) 6.75 µM
inactive: max response (CRL-7250) -18.9% and -13.2% | max response (HaCat [1]) -9.66% | max response (KB-3-1) 3.44% | max response (NIH3T3) -11.9% and 2.27%

CC(C)CC(=O)N[C@H](C(=O)N[C@H](C(=O)N[C@@H](CC(C)C)[C@@H](O)CC(=O)N[C@@H](C)C(=O)N[C@@H](CC(C)C)[C@@H](O)CC(=O)O)C(C)C)C(C)C (Isovaleryl-VV[Sta]A[Sta]-OH)
inactive: max response (CRL-7250) 0.655% | max response (HEK293) -5.42% | max response (KB-3-1) 15.7% and 7.23% | max response (NIH3T3) 0.118%

CN(C)CCc1c[nH]c2ccc(Cn3cncn3)cc12
inactive: Potency (JCK) | Potency (N140) | Potency (P93_24) | Potency (P94_40) | Potency (PAD) | Potency (PC15) | Potency (PC26) | Potency (PC49) | Potency (SC27B) | Potency (TAB113) | Potency (TAB165) | max response (KB-3-1) 8.57% | outcome (KB-3-1)
active: Potency (CRL-7250) 1.32 µM | Potency (HEK293) 0.743 µM

O=Nc1c(-c2c(O)[nH]c3cc(Br)ccc23)[nH]c2ccccc12
active: Potency (HEK293) 14.8 µM | Potency (HaCat [1]) 11.8 µM | Potency (KB-3-1) 13.2 µM

Cc1cc(O)c2c(c1)C(=O)c1cc(O)cc(O)c1C2=O
inactive: outcome (CRL-7250) | max response (HaCat [1]) -5.49% | max response (KB-3-1) -3.32% | max response (NIH3T3) 0.664%

O=C(OC1C[C@H]2CC[C@@H](C1)[N+]21CCCC1)C(O)(c1ccccc1)c1ccccc1 (stereo partly drawn)
active: Potency (P93_24) 2.24 µM | Potency (P94_40) 4.47 µM | Potency (TAB109) 3.55 µM | Potency (TAB165) 3.98 µM | Potency (W2) 1.69 µM
inactive: Potency (JCK) | Potency (PC15) | Potency (PC49) | max response (CRL-7250) 4.02% | max response (HEK293) 3.35% | max response (HaCat [1]) 1.67% | max response (KB-3-1) 8.48% and 5.72% | max response (NIH3T3) -8.22%

O=C(O)c1cccc(-c2noc(-c3ccccc3F)n2)c1
inactive: Potency (JCK) | Potency (N140) | Potency (P93_24) | Potency (P94_40) | Potency (PAD) | Potency (PC15) | Potency (PC26) | Potency (PC49) | Potency (SC27B) | Potency (TAB109) | Potency (TAB113) | Potency (TAB165) | Potency (W2) | outcome (CRL-7250) | max response (HaCat [1]) -27.5% and -24.9% | outcome (HaCat [1]) | max response (KB-3-1) -19.9% and 8.42% | max response (NIH3T3) -7.81% | outcome (HACAT [2]; [3])

CCCCN(CCCC)CCC(O)c1cc2c(Cl)cc(Cl)cc2c2cc(C(F)(F)F)ccc12 (stereo not drawn)
active: Potency (JCK) 10 µM | Potency (N140) 0.0032 µM | Potency (P93_24) 0.0056 µM | Potency (P94_40) 0.0032 µM | Potency (PAD) 0.0045 µM | Potency (PC15) 0.0089 µM | Potency (PC26) 0.0102 µM | Potency (SC27B) 0.0126 µM | Potency (TAB109) 0.0071 µM | Potency (TAB113) 0.0079 µM | Potency (TAB165) 0.0079 µM

NCCCCNCCCN
inactive: max response (CRL-7250) -45.5% | outcome (HaCat [1]) | max response (KB-3-1) 1.33% | outcome (HACAT [2]; [3])

NC(=NCc1ccccc1)NC(=O)c1nc(Cl)c(N)nc1N
inactive: max response (HEK293) -5.25% | outcome (HaCat [1]) inactive; activator | max response (KB-3-1) -6.74% | max response (NIH3T3) 3.69% | outcome (HACAT [2]; [3]) inactive; activator

O=C(O)c1cc(=O)c2c(OCC(O)COc3cccc4oc(C(=O)O)cc(=O)c34)cccc2o1
inactive: Potency (JCK) | Potency (N140) | Potency (P93_24) | Potency (P94_40) | Potency (PAD) | Potency (PC15) | Potency (PC26) | Potency (PC49) | Potency (SC27B) | Potency (TAB109) | Potency (TAB113) | Potency (TAB165) | Potency (W2)

NNc1nncc2ccccc12
active: Potency (P93_24) 3.98 µM | Potency (P94_40) 3.55 µM | Potency (W2) 3.22 µM
inactive: Potency (PC49) | outcome (HACAT [2]; at 17.4 µM (top of the series)) | outcome (HACAT [2]; at 44.8 µM (top of the series)) | outcome (HEK293T) inactive [at 17.4 µM]

C[C@H](Cc1ccc(O)c(O)c1)[C@@H](C)Cc1ccc(O)c(O)c1
inactive: outcome (HaCat [1]) | max response (KB-3-1) -9.31% and -6.61% | max response (NIH3T3) -21.7% | outcome (HACAT [2]; [3])

O=c1ccc2ccc(O)c(O)c2o1
inactive: outcome (HEK293) | outcome (HaCat [1]) | outcome (KB-3-1) | max response (NIH3T3) -1.87% | outcome (HACAT [2]; [3]) | outcome (HEK293T)

CC[C@]1(O)C[C@H]2CN(CCc3c([nH]c4ccccc34)[C@@](C(=O)OC)(c3cc4c(cc3OC)N(C=O)[C@H]3[C@@](O)(C(=O)OC)[C@H](OC(C)=O)[C@]5(CC)C=CCN6CC[C@]43[C@@H]65)C2)C1
inactive: Potency (PC15) | Potency (PC49) | outcome (HaCat [1]) | outcome (HACAT [2]; [3])
active: Potency (N140) 3.55 µM | Potency (P94_40) 3.16 µM | Potency (SC27B) 1.58 µM | Potency (TAB109) 2 µM | Potency (TAB113) 2.51 µM | Potency (W2) 0.338 µM | Potency (CRL-7250) 29.6 nM and 211 nM | Potency (HEK293) 14.8 nM and 150 nM | Potency (KB-3-1) 1.7 nM and 1.84 µM

CN(C)C(=O)[C@H](O)[C@H](Cc1ccccc1)NC(=O)c1cc2cc(Cl)ccc2[nH]1
inactive: outcome (CRL-7250) | max response (HaCat [1]) -6.71% | outcome (HaCat [1]) | max response (KB-3-1) -0.73% | outcome (KB-3-1) | max response (NIH3T3) -4.58% | outcome (NIH3T3) | outcome (HACAT [2]; [3])

Source: PubChem BioAssay (NCATS)
